TMEM16A inh: inhibitors of mouse TMEM16A calcium-activated chloride channel; normalized B-score (activity score, 25-100; higher = stronger inhibition) at 10 µM; HEK293 TMEM16A/YFP iodide influx fluorescence, ionomycin; actives 1.2% (n = 310,000);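 active = ratio plate-corrected score three or more library SD toward inhibition, starting fluorescence score within five deviations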;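 also: score derived from kinetic fluorescence span divided by baseline fluorescence per well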
Target sequence (Q8BHY3 whole entry, looked up): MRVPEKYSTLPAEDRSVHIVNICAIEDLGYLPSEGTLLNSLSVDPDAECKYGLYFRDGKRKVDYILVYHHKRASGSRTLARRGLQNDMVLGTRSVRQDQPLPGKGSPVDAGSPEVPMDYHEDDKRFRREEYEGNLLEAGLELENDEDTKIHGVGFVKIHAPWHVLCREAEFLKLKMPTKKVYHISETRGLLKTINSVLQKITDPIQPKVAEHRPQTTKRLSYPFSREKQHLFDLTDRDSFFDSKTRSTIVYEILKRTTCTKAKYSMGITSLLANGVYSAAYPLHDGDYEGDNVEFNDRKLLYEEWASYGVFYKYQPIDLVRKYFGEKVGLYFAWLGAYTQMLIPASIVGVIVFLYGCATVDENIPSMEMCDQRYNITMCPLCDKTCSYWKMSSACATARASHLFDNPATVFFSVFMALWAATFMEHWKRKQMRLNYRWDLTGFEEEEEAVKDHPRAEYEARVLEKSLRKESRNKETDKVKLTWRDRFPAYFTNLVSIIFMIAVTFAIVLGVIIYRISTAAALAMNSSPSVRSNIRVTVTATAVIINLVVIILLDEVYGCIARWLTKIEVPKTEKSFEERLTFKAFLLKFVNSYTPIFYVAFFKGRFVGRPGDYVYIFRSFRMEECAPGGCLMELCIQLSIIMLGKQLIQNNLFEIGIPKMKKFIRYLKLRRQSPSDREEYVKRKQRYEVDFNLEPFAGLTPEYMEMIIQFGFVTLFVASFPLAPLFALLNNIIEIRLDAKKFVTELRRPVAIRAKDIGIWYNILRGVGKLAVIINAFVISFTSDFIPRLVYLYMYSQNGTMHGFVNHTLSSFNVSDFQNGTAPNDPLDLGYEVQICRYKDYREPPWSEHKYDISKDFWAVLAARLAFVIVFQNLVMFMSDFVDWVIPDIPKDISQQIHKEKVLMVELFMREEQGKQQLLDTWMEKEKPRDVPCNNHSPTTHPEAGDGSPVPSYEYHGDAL
TMEM16A act: activates or potentiates the mouse TMEM16A chloride channel; actives 0.3% (n = 340,000); HEK293 TMEM16A/YFP-H148Q/I152L, iodide quench fluorescence; hits give low values; Q8BHY3; B-score at 10 µM;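 active = fluorescence-ratio B-score plate-corrected deviation score at least 3 library SD below zero, with starting fluorescence score within 5 deviations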;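 also: channel opened by trigger with iodide after compound preincubation; score built on the fluorescence ratio of max minus min over baseline; more negative score means more quench and so TMEM16A activation or potentiation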
Kir21 block: Kir2.1 (mouse) channel inhibition; HEK293-Kir2.1, FluxOR thallium flux fluorescence; hits give low values; B-score at 10 µM; actives 0.85% (n = 310,000);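 active = fluorescence ratio B-score at or below minus 3 SD of library scores, with starting-brightness B-score within 2 SD, cut at about -4.2 in these data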;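 also: channel flux triggered by added potassium and thallium sulfate stimulus; B-score of peak minus minimum fluorescence over baseline after thallium stimulus; more negative B-score means stronger Kir2.1 block with less thallium influx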
KCNK3 inh: human KCNK3 channel inhibition, primary screen | O14649 | CHO-KCNK3 thallium flux, FluxOR fluorescence; hits give low values | B-score at 10 µM | actives 0.84% (n = 340,000) | AID 602410;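 active = B-score under library mean minus 4 SD, starting fluorescence ratio at most library mean plus 5 SD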;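 also: more negative B-score means stronger inhibition of thallium flux through KCNK3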
KCNK9 inh: human KCNK9 channel inhibition; Q9NPC2; actives 1.2% (n = 310,000); B-score at 10 µM; HEK293 KCNK9, FluxOR thallium flux fluorescence; hits give low values;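 active = ratio B-score over 3 SD below the library mean, with starting fluorescence within 5 SD of its mean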;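 also: negative B-score means less thallium flux so channel inhibition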
KCNK9 block conf: human KCNK9 inhibitor confirmation; shares compounds with KCNK9 inh; actives 43% (n = 4,900); HEK293 KCNK9 cells, FluxOR thallium flux fluorescence; inhibition, % at 10 µM; AID 492992;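 active = thallium signal inhibited by more than 5 SD of the compound-free buffer control wells, on both duplicate plates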;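 also: 0% = assay buffer control wells without compound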
Kir2-1 spec: tests whether KCNK9 modulators also affect mouse Kir2.1 | shares compounds with KCNK9 inh | inhibition, % at 10 µM | Kir2.1 cells, FluxOR thallium flux fluorescence | actives 4% (n = 4,900);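 active = thallium signal drop more than 5 SD beyond the mean of the no-compound control wells, seen in both duplicate plates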;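 also: signal is fluorescence rise after thallium addition divided by baseline fluorescence; plate controls were assay buffer only for no effect and full block by chlorpromazine control for full effect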
KCNK9 uninduced: non-induced cell nonspecific activity of KCNK9 modulators. shares compounds with KCNK9 inh. non-induced KCNK9-HEK293, FluxOR thallium flux. inhibition, % at 10 µM. actives 40% (n = 4,900);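 active = thallium signal drop beyond 5 SD of the untreated control mean, on both duplicate plates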;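 also: plate controls were buffer only IC0 wells for no effect and SID17386958 at its maximal inhibitory level for full effect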
Starred values were filed as active, the others as inactive; i = inactive; · = no result given. Hits are enriched below; roughly 3.5% of the tested compounds scored in any of these assays.

SMILES	TMEM16A inh	TMEM16A act	Kir21 block	KCNK3 inh	KCNK9 inh	KCNK9 block conf	Kir2-1 spec	KCNK9 uninduced
O=[N+]([O-])c1cc(S(=O)(=O)C(F)(F)F)ccc1N1CCN(c2ccccc2)CC1	i	i	0.04	i	-8.3*	i	i	35.0%*
COc1cccc(CNc2ccc3[nH]c(=O)[nH]c3c2)c1OCc1ccc(F)cc1	i	i	-4.18	i	i	·	·	·
COC(=O)c1sc(-c2ccc(Cl)cc2)cc1NC(=O)c1ccccc1C(=O)O	i	i	-0.39	i	i	·	·	·
CC1Nc2ncnc(N3CCc4ccccc4C3)c2N(Cc2ccc(Cl)cc2)C1=O (configuration not stated)	i	i	0	i	-10.7*	34.5%*	i	29.5%*
Cn1nc(C(F)(F)F)cc1C(=O)NC1CCCCCC1	i	i	0.83	i	i	·	·	·
Clc1cccc(N2CCN(Cc3nnc(-c4ccccc4)o3)CC2)c1	i	i	-0.29	i	i	i	i	i
O=C(CCN1C(=O)c2ccccc2C1=O)N1CCN(C2c3ccccc3-c3ccccc32)CC1	i	i	-0.73	i	i	i	i	i
C=CCOc1cccc(C(=O)N2CCCC(Nc3ccc4c(c3)OCCO4)C2)c1 (configuration not stated)	i	i	0.19	i	i	i	i	i
COc1ccc(/C=N/NC(=O)CSc2nnc(CCCc3ccc(OC)c(C)c3)o2)cc1	100*	i	1.93	i	i	i	i	i
O=C(N/N=C/c1ccsc1)c1c[nH]c2ccccc12	i	i	1.86	i	i	·	·	·
c1ccc(Cn2nnnc2C(c2cccs2)N2CCc3ccccc3C2)cc1 (configuration not stated)	i	i	-0.34	i	-11.7*	i	i	32.0%*
O=C(CCc1nnc2ccc(NCc3ccco3)nn12)Nc1ccccc1F	i	i	1.06	i	i	·	·	·
COc1ccccc1NC(=O)c1coc(=O)c(Br)c1	i	i	0.28	i	i	·	·	·
CC1=NN(C(N)=S)C(=O)C1N=Nc1cccc2ccccc12 (configuration not stated)	i	·	-0.03	·	i	·	·	·
CCN(CC)c1nc(C#N)nc(N(CC)CC)n1	·	i	-0.41	i	i	i	i	i
COc1ccc(OC)c(S(=O)(=O)N2CCN(c3c(C)cccc3C)CC2)c1	i	i	1.76	i	-11*	52.5%*	i	34.0%*
O=C(Nc1ccccc1Cl)c1sccc1-c1ccccc1	i	i	-0.1	i	-9.66*	34.0%*	i	30.0%*
O=C(c1cc(COc2c(F)cccc2F)on1)N1CCN(C2CCCCC2)C(=O)C1	i	i	0.78	i	i	·	·	·
CCCCn1c2c(c3ccccc31)CCc1nonc1-2	i	i	-0.68	i	i	·	·	·
Cc1cc(Cl)ccc1C(=O)C1CCCN(C(=O)c2ccsc2)C1 (configuration not stated)	i	i	-3.46	i	i	i	i	i
C=CCC1NS(=O)(=O)O[C@H](CCCC)[C@@H]1O (some centres not stated)	i	i	-0.82	i	i	·	·	·
COc1ccccc1NC(=O)c1cc(S(=O)(=O)N2CCCC2)cn1C	i	i	0.01	i	i	·	·	·
O=C(COC(=O)CCC(=O)c1cccs1)Nc1cccc(S(=O)(=O)N2CCOCC2)c1	i	i	0.92	i	i	·	·	·
COC(=O)C(Cc1ccc(O)cc1)N1Cc2ccccc2C1=O (configuration not stated)	i	i	-0.5	i	i	·	·	·
O=C1CC(=O)N(CCc2ccccc2)C(=O)N1CCc1ccccc1	i	i	1.44	i	i	i	i	i
